Screening results deposited in PubChem by National Center for Advancing Translational Sciences (NCATS).
Compounds with a hit are over-represented: about 2.4% of the library has one in this group of screens.
WRN helicase inh-1: blocks human WRN helicase | WRN helicase unwinding, fluorescent forked duplex, kinetic | 0.46% of 360,000 active | Q14191 | Potency, µM (highest dose often 114 µM), inactives show at the highest dose activity change, negative = inhibition, most hits filed as inhibitors | AID 651768; also: % is scaled to controls: 0 for no effect and ±100 for the full control effect; nearly all actives have a fitted effect of over 55% in size
Target sequence (Q14191 whole entry, looked up): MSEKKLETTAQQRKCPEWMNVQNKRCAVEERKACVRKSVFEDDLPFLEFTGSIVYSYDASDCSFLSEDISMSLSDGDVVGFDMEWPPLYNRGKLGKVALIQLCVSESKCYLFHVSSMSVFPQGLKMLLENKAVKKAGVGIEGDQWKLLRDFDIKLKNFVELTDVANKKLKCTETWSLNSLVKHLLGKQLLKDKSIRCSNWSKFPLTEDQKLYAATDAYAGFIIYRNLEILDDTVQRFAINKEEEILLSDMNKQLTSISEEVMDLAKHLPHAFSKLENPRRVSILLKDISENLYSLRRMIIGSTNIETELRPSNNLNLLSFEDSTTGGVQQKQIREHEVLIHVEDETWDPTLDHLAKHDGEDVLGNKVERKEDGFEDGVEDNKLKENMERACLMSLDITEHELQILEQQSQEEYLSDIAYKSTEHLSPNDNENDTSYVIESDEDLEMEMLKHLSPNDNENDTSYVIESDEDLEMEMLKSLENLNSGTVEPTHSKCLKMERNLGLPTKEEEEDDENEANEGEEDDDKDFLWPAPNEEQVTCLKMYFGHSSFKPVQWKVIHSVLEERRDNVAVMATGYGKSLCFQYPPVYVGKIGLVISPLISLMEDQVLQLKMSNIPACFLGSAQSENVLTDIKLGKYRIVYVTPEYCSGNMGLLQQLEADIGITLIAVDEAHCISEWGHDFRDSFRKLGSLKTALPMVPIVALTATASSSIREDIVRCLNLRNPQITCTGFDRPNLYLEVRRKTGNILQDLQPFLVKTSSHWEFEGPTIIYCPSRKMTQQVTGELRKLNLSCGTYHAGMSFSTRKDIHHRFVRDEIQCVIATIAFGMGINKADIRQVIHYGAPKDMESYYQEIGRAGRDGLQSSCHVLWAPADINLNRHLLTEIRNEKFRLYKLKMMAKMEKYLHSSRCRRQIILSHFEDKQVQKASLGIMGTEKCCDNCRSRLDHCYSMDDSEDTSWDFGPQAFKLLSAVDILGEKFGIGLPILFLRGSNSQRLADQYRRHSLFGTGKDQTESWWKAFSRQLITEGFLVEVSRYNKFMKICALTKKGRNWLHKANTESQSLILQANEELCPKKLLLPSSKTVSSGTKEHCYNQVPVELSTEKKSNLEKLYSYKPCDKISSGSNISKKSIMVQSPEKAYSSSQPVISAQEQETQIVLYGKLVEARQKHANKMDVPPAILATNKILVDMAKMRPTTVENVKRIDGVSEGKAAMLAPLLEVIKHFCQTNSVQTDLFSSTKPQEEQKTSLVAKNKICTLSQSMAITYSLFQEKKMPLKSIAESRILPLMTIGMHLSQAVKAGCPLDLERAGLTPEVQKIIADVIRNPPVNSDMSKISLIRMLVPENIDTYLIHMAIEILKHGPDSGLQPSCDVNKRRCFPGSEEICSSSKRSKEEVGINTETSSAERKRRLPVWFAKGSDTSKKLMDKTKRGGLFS
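Kinetic red-fluorescence monitoring (525/598 nm) tracks WRN helicase activity after 100 nM fluorophore-quencher forked duplex and 2 mM ATP are added to 20 nM enzyme pretreated 15 min at room temperature with compound.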
FEN1 inh-1: inhibitors of human flap endonuclease 1 | P39748 | Recombinant FEN1 flap cleavage, fluorescence, 15 min | Potency, µM (highest dose often 114 µM), for the others: at the highest dose activity change, negative = inhibition, actives largely listed as inhibitors | 0.35% of 390,000 active | AID 588795; also: % is scaled to controls: 0 for no effect and ±100 for the full control effect; nearly all actives have a fitted effect of over 65% in size
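Enzyme 10 nM, 15 min RT preincubation with compound; start with substrate 50 nM final; reads at 0 and 15 min; qHTS titration, four-parameter Hill fit.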
Pol eta inh-1: blocks human DNA polymerase eta activity. Potency, µM (doses to about 114 µM), without a hit: top-dose activity change, negative = inhibition, hits mostly inhibitors. recombinant Pol eta, fluorescent DNA replication assay. 1.2% of 390,000 active. Q9Y253; also: % is scaled to controls: 0 for no effect and ±100 for the full control effect
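Fluorescent replication assay: 50 nM final substrate added after a 15 min room-temperature compound preincubation with 10 nM enzyme. Signal taken at 0 min and again at 10 min.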
POLI inh: DNA polymerase iota (human) inhibition; Potency, µM (top dose mostly 115 µM), for the others: at the top dose activity, negative = inhibition, usual class: inhibitors; Q9UNA4; AID 588590; Pol iota fluorescent replication assay, 10 min; 1% of 390,000 active
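Pol iota at 10 nM preincubated 15 min with compounds at room temperature; reaction started with fluorescent substrate, 50 nM final. Fluorescence read kinetically at 0 and 10 min; buffer-only wells as negative control.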
Pol kappa inh-1: DNA polymerase kappa (human) inhibition; Q9UBT6; purified Pol kappa, fluorescent DNA synthesis assay, 10 min; Potency, µM (highest dose often 107 µM), for inactives: at the top dose activity, negative = inhibition, actives largely listed as inhibitors; 0.53% of 400,000 active; AID 588579; also: % is scaled to controls: 0 for no effect and ±100 for the full control effect
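Enzyme at 10 nM met test compounds for 15 min at room temperature. Substrate addition (50 nM final) began the reaction, which was monitored by fluorescence at 0 and 10 min.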
Pol beta inh: inhibitors of human DNA polymerase beta; 1.3% of 340,000 active; Pol beta primer extension/strand displacement, fluorescence kinetic; Potency, µM (series often up to 114 µM), for inactives: top-dose activity change, negative = inhibition, most hits filed as inhibitors; AID 485314; P06746; also: % is scaled to controls: 0 for no effect and ±100 for the full control effect
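Homogeneous kinetic assay of primer extension and strand displacement by 10 nM Pol beta, preincubated 15 min at room temperature with compound before 50 nM substrate (final) was added. Read at 0 and 10 min; four-parameter Hill fit.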
TbPGK inh: blocks T. brucei phosphoglycerate kinase; shares compounds with Pol kappa inh-1; TbPGK coupled GAPDH assay, Kinase-Glo luminescence; Potency, µM (titrated, usually from 57.5 µM), for inactives: at the highest dose activity change, negative = inhibition, usual class: inhibitors; 79% of 500 active; also: % is scaled to controls: 0 for no effect and ±100 for the full control effect; nearly all actives have a fitted effect of over 65% in size
Pol iota confirm: Human Pol iota inhibitor confirmatory assay. 77% of 1,500 active. Pol iota primer extension, TAMRA/BHQ fluorescence. Potency, µM, usual class: inhibitors. shares compounds with Pol kappa inh-1
Pol kappa inh-2: confirmation of human DNA polymerase kappa inhibitors; shares compounds with Pol eta inh-1; 76% of 920 active; purified Pol-kappa, fluorescent strand-displacement substrate; Potency, µM, most hits filed as inhibitors
Pol eta inh-2: Pol eta (human) inhibition, cherry-pick confirmation | shares compounds with Pol eta inh-1 | Pol eta primer extension, TAMRA/BHQ fluorescence, 10 min | 64% of 2,600 active | AID 720502 | Potency, µM, most hits filed as inhibitors
FEN1 inh-2: FEN1 inhibition, cherry-pick retest; shares compounds with FEN1 inh-1; FEN1 flap cleavage, TAMRA/BHQ2 fluorogenic DNA substrate; Potency, µM, usual class: inhibitors; 79% of 880 active; AID 720498; also: nearly all actives have a fitted effect of over 60% in size
WRN helicase inh-2: WRN helicase inhibition, cherry-pick retest. shares compounds with WRN helicase inh-1. WRN helicase DNA unwinding, fluorescence kinetic. Potency, µM (doses to about 57.1 µM), inactives show at the top dose activity, negative = inhibition, most hits filed as inhibitors. 63% of 610 active. AID 720497; also: nearly all actives have a fitted effect of over 65% in size
TO DNA binding: DNA binding via thiazole orange displacement; 10% of 610 active; AID 720499; thiazole orange DNA binding displacement, fluorescence; shares compounds with WRN helicase inh-1; Potency, µM (top dose mostly 57.1 µM), inactives show at the top dose activity change, negative = inhibition, most hits filed as inhibitors;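 also: drop in dye fluorescence marks compound binding to DNA; % is scaled to controls: 0 for no effect and ±100 for the full control effect; nearly all actives have a fitted effect of over 60% in size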
BLM counter: BLM helicase inhibition, WRN selectivity check; shares compounds with WRN helicase inh-1; Recombinant BLM helicase DNA unwinding, red fluorescence; Potency, µM (top dose mostly 57.1 µM), without a hit: top-dose activity change, negative = inhibition, hits mostly inhibitors; 60% of 610 active; AID 720503; also: nearly all actives have a fitted effect of over 60% in size
An asterisk follows results filed as active; i = inactive; ? = inconclusive; nt = not tested or not shown; [ ] = remark or other dose. Calls follow the shape of the dose curve; as a rule, active = well fitted curve in the direction sought with a large enough effect; inconclusive = small, poorly fitted or top-dose-only effect, or another doubt; inactive = no such curve, though single readings can be large; an effect the other way counts as inactive or inconclusive. Potency is read from the fitted curve at half-maximal effect.

SMILES | WRN helicase inh-1 | FEN1 inh-1 | Pol eta inh-1 | POLI inh | Pol kappa inh-1 | Pol beta inh | Pol iota confirm | Pol eta inh-2 | WRN helicase inh-2 | TO DNA binding | BLM counter | others
COc1ccc(C(=O)COC(=O)c2ccc3c(c2)OCCO3)c(OC)c1 | -14% | -6% | ? | ? | -26% | nt | nt | nt | nt | nt | nt
COCCn1c(SC(C)C(=O)NCC2CCCO2)nc2scc(-c3ccc(F)cc3)c2c1=O (configuration not stated) | -2% | -3% | -9% | 23% | 0% | nt | nt | nt | nt | nt | nt
O=C1OC(c2cccs2)=N/C1=C/c1ccc(-c2cccc(C(=O)O)c2)o1 | ? | 40µM* | 14µM* | 20µM* | 45µM* | 3.5µM* | 38* | 27* | 19µM* | ? | ?
Cc1ccc(NC(=O)CN(C)C(=O)c2cccc(-n3cccc3)c2)cc1 | 35µM* | ? | 2.5µM* | 8.9µM* | 18µM* | nt | 15* | 17* | 7.6µM* | -15% | 2.2µM*
COc1ccc(S(=O)(=O)N2CCN(C(=O)c3cc4c(s3)CCC4)CC2)cc1 | 35µM* | 45µM* | 2.2µM* | 2.8µM* | 28µM* | nt | 3* | 7.6* | 7.6µM* | ? | 1.1µM* | Pol kappa inh-2=3*;FEN1 inh-2=76*
O=C(O)c1ccccc1-c1c2cc(I)c(=O)c(I)c-2oc2c(I)c(O)c(I)cc12 | 4.7µM* | 40µM* | 16µM* | 13µM* | 22µM* | nt | 19* | 67* | 22µM* | i | 19µM* | TbPGK inh=10µM*;Pol kappa inh-2=30*;FEN1 inh-2=38*
Cc1ccc2nc(-c3cccs3)c(Nc3ccccc3)n2c1 | nt | 0% | nt | 28% | 8% | nt | nt | nt | nt | nt | nt
COCCn1c(SC(C)C(=O)NCC2CCCO2)nc2sc3c(c2c1=O)CCC3 (configuration not stated) | -23% | 1% | ? | ? | -2% | nt | nt | ? | nt | nt | nt
Cc1ccc(Cl)cc1N1CCN(C(=O)c2cnc(N3CCOCC3)c3ccccc23)CC1 | nt | -5% | -19% | 4% | -12%[60.1 µM] | -3% | nt | nt | nt | nt | nt
CC(C)c1ccc(NC(=O)CSc2ncc3c(n2)-c2ccccc2N(C)S3(=O)=O)cc1 | nt | -5% | -6% | 19% | 11% | 21% | nt | nt | nt | nt | nt
Cc1cc(C(=O)Nc2ccc(Cl)cc2)c(C)n1-c1ccccc1 | -21% | -6% | -25% | 136% | -10% | 0% | nt | nt | nt | nt | nt
O=C(O)c1cccc(-n2cccc2/C=C/[N+](=O)[O-])c1 | 20µM* | ? | 2.8µM* | ? | 14µM* | 3.5µM* | 15* | 5.4* | 17µM* | -6% | 19µM* | TbPGK inh=21µM*;FEN1 inh-2=43*
O=C1C(Cl)=C(NC(=O)c2ccccc2)C(=O)C(Cl)=C1NC(=O)c1ccccc1 | 20µM* | 79µM* | -10% | 1.6µM* | -12% | -12% | 24* | 85* | -19% | 22µM* | -26%
O=C(CSc1n[nH]c(=O)[nH]c1=O)Nc1ccc2c(c1)C(=O)c1ccccc1C2=O | 32µM* | 28µM* | 8.9µM* | ? | -42% | 2.8µM* | 27* | 19* | 8.6µM* | 12µM* | 4.3µM* | TbPGK inh=3.3µM*;Pol kappa inh-2=24*
Nc1ccc2nc(-c3cccc(-c4nc5ccc(N)cc5[nH]4)n3)[nH]c2c1 | 20µM* | ? | 20µM* | 14µM* | 56µM* | 25µM* | 17* | 19* | 5.4µM* | 17µM* | 4.8µM* | Pol kappa inh-2=27*;FEN1 inh-2=1.7*
COc1ccc(Br)cc1/C=c1\sc2nc(-c3ccco3)nn2c1=O | 35µM* | ? | 3.2µM* | 8.9µM* | 20µM* | 4.5µM* | 60* | 30* | 17µM* | 19µM* | 7.6µM* | Pol kappa inh-2=12*
COc1ccc(F)c(Cn2cnc3c(cnn3C(C)(C)C)c2=O)c1Cl | nt | -10% | nt | 2% | -10% | nt | nt | nt | nt | nt | nt
O=C(c1cnn2c(C(F)F)cc(C3CC3)nc12)N1CCCC1 | -15% | 2% | -4% | 8% | -9% | 16% | nt | nt | nt | nt | nt
O=C(c1ccc(=O)oc1)N1CCOCC1 | ? | 32µM* | 1.8µM* | ? | 50µM* | 5µM* | nt | nt | 5.4µM* | -1% | 3µM* | TbPGK inh=4.1µM*
O=C(CCCN1C(=O)/C(=C/c2ccco2)SC1=S)Nc1ccccc1C(=O)O | 32µM* | ? | 11µM* | 22µM* | ? | -122% | 34* | 19* | 19µM* | -15% | 24µM* | Pol kappa inh-2=8.4*
CC(OC(=O)c1ccccn1)C(=O)Nc1ccc2c(c1)OCCO2 (configuration not stated) | 4% | -9% | -2% | 11% | 6% | nt | nt | nt | nt | nt | nt
O=C(O)/C=C1\NC(=O)c2ccccc21 | 2% | -6% | 4% | -4% | -10% | 13% | nt | nt | nt | nt | nt
CN1C(=CC=C2C=C(I)C(=O)C(I)=C2)C(C)(C)c2ccccc21 | 4.7µM* | 32µM* | ? | 3.5µM* | ? | ? | 34* | 48* | 27µM* | 88% | 19µM* | Pol kappa inh-2=75*;FEN1 inh-2=85*
O=C(O)c1ccc(N/N=C/C=C/c2ccc([N+](=O)[O-])o2)cc1 | ? | ? | 22µM* | 8.9µM* | 79µM* | 3.2µM* | 38* | 27* | 19µM* | ? | 17µM* | TbPGK inh=16µM*
COc1ccc(Br)cc1C1NC(c2ccc3c(c2)OCO3)=CC(c2ccccc2O)N1 (configuration not stated) | nt | -13% | nt | -23% | -9% | nt | nt | nt | nt | nt | nt
COc1ccc(NC(=O)COC(=O)c2c3c(nc4ccccc24)CCCC3)cc1 | -11% | -15% | 2% | 0% | -21% | -18% | nt | nt | nt | nt | nt
